Assay results taken from the antibiotic and cytotoxicity screens of Wong et al. (2023).
Hit rate of the full screen: of about 39,000 compounds, about 3,300 (8.5%) were called active. The sample holds actives, similar compounds and a random draw of the others, so the mix is not that of the screen.

Tested on: HepG2
Experiment: cytotoxicity call (relative viability < 0.9)
Settings: 10 µM

SMILES | cytotoxicity call
CC(C)NC(=O)Nc1ccc2c(c1)CC(=O)N([C@H](C)CO)C[C@H](C)[C@@H](CN(C)S(=O)(=O)c1ccc(Cl)cc1)O2 | inactive
C[C@@H]1CN([C@@H](C)CO)C(=O)c2cc(NC(=O)Nc3cccc4ccccc34)ccc2O[C@H]1CN(C)C(=O)Nc1cccc2ccccc12 | inactive
Cc1noc(C)c1S(=O)(=O)N(C)C[C@H]1Oc2c(NS(=O)(=O)c3cn(C)cn3)cccc2C(=O)N([C@@H](C)CO)C[C@H]1C | inactive
CS(=O)(=O)N1C[C@@H](O)COC[C@@H]2O[C@H](CC(=O)NCc3ccccc3)CC[C@H]21 | inactive
C[C@H]1CN([C@@H](C)CO)C(=O)c2cccc(NC(=O)Nc3ccccc3)c2O[C@H]1CN(C)Cc1ccc(C(=O)Nc2ccccc2N)cc1 | active
C=CCn1c(=O)c2cnc(Nc3ccc(N4CCN(C)CC4)cc3)nc2n1-c1cccc(C(C)(C)O)n1 | active
C[C@@H]1CN([C@@H](C)CO)C(=O)c2cc(NC(=O)CCC(F)(F)F)ccc2O[C@H]1CN(C)Cc1ccc(Cl)c(Cl)c1 | active
O=C1/C(=C/c2cn(-c3ccccc3)nc2-c2ccc(OCc3ccccc3)cc2)SC(=S)N1CCS(=O)(=O)O | inactive
C[C@@H]1CN([C@H](C)CO)C(=O)c2cccc(NS(=O)(=O)c3cccs3)c2O[C@H]1CN(C)Cc1ccc(-c2ccccc2)cc1 | inactive
COc1ccc(CN(C)C[C@@H]2Oc3c(NS(=O)(=O)c4cn(C)cn4)cccc3C(=O)N([C@@H](C)CO)C[C@H]2C)cc1 | inactive
COc1ccc(NC(=O)Nc2ccc3c(c2)C(=O)N([C@@H](C)CO)C[C@@H](C)[C@H](CN(C)S(=O)(=O)c2ccccc2)OCCCC[C@@H](C)O3)cc1 | inactive
COc1ccc2c(=O)ccoc2c1 | inactive
Cc1cc(C(=O)Nc2cccc3c2O[C@@H](CN(C)S(=O)(=O)c2ccc(Cl)cc2)[C@H](C)CN([C@@H](C)CO)C3=O)n(C)n1 | inactive
COc1ccc(cc1)CN1CC[C@]2(CC1)CN([C@@H](CO)c1[nH]c3cc(ccc3c12)OC)C(=O)Nc1ccc(cc1)F | active
CC(=O)CC(c1ccccc1)c1c(O)c2ccccc2oc1=O (centres undefined) | active
CN(C)CCCNC(=O)C[C@@H]1CC[C@@H]2[C@H](COc3ccc(NC(=O)c4ccccc4F)cc3C(=O)N2C)O1 | inactive
C[C@H]1CN([C@@H](C)CO)C(=O)c2c(c3ccccc3n2C)-c2ccccc2CO[C@H]1CN(C)Cc1ccc2c(c1)OCCN2C | inactive
COc1ccc(S(=O)(=O)Nc2ccc3c(c2)C(=O)N([C@H](C)CO)C[C@@H](C)[C@H](CN(C)CC2CCCCC2)OCCCC[C@@H](C)O3)cc1 | inactive
COc1ccc(CNC(=O)C[C@@H]2C[C@H]3c4cc(NC(=O)NC5CCCC5)ccc4O[C@H]3[C@H](CO)O2)cc1 | inactive
C[C@H]1CN([C@@H](C)CO)C(=O)Cc2cc(NC(=O)CCCN(C)C)ccc2O[C@@H]1CN(C)Cc1ccc(Oc2ccccc2)cc1 | active
Cc1cc(Nc2ncc(Cl)c(Nc3ccccc3S(=O)(=O)C(C)C)n2)c(OC(C)C)cc1C1CCNCC1 | active
CC(C)(C)S(=O)N1Cc2cc(C(=O)N3CCN(Cc4ccccc4)CC3)nc(-c3cccc(-c4cc5ccccc5o4)c3)c2[C@H]1CCO (some centres undefined) | active
COc1ccc(S(=O)(=O)Nc2ccc3c(c2)C(=O)N([C@H](C)CO)C[C@@H](C)[C@@H](CN(C)C(=O)C2CCCCC2)OCCCC[C@H](C)O3)cc1 | inactive

SMILES | cytotoxicity call
C[C@H]1CCCCO[C@@H](CN(C)C(=O)Nc2ccc(C(F)(F)F)cc2)[C@@H](C)CN([C@@H](C)CO)C(=O)c2cc(NS(=O)(=O)c3cccs3)ccc2O1 | inactive
Cc1ccc(S(=O)(=O)Nc2ccc3c(c2)C(=O)N([C@@H](C)CO)C[C@H](C)[C@H](CN(C)Cc2ccc(C(F)(F)F)cc2)OCCCC[C@H](C)O3)cc1 | inactive
CN[C@@H](C)C(=O)N[C@H]1CN(C(=O)CC(C)C)CC[C@H]2CC[C@@H](C(=O)NC(c3ccccc3)c3ccccc3)N2C1=O | active
C[C@@H]1CN([C@@H](C)CO)C(=O)c2cc(NC(=O)Nc3ccc(C(F)(F)F)cc3)ccc2O[C@@H](C)CCCCO[C@H]1CN(C)S(=O)(=O)c1ccccc1 | inactive
COc1ccc(-c2coc3cc(O)ccc3c2=O)cc1 | inactive
C[C@H](CO)N1C[C@H](C)[C@@H](CN(C)C(=O)Nc2ccc(C(F)(F)F)cc2)OCCCC[C@H](C)Oc2ccc(NS(=O)(=O)c3cn(C)cn3)cc2C1=O | inactive
C[C@H]1CCCCO[C@@H](CN(C)C(=O)Nc2ccc(F)cc2)[C@@H](C)CN([C@@H](C)CO)C(=O)c2cc(NS(=O)(=O)c3ccc(Cl)cc3)ccc2O1 | inactive
COc1ccc(S(=O)(=O)Nc2cccc3c2O[C@@H](CN(C)S(=O)(=O)c2cccs2)[C@@H](C)CN([C@H](C)CO)C3=O)cc1 | inactive
C[C@@H]1CN([C@H](C)CO)C(=O)c2cc(NC(=O)Cc3cn(C)c4ccccc34)ccc2O[C@@H]1CN(C)Cc1ccc(Oc2ccccc2)cc1 | inactive
C[C@H]1CN([C@@H](C)CO)C(=O)Cc2cc(NC(=O)Nc3ccc(C(F)(F)F)cc3)ccc2O[C@@H]1CN(C)Cc1ccc2c(c1)OCO2 | inactive
C[C@H](CO)N1C[C@H](C)[C@@H](CN(C)C(=O)Nc2cccc3ccccc23)OCCCC[C@H](C)Oc2ccc(NC(=O)C3CCCCC3)cc2C1=O | inactive
N#CCC(=O)NCc1ccccn1 | inactive
C[C@H]1CN([C@@H](C)CO)C(=O)c2cc(NC(=O)Nc3ccc(F)cc3)ccc2O[C@H]1CN(C)CC1CCCCC1 | inactive
Cc1ccc(S(=O)(=O)N(C)C[C@@H]2OCCCC[C@@H](C)Oc3ccc(NC(=O)c4ccccc4)cc3C(=O)N([C@@H](C)CO)C[C@@H]2C)cc1 | inactive
C[C@@H]1CCCCO[C@@H](CN(C)C(=O)Nc2ccc3c(c2)OCO3)[C@@H](C)CN([C@@H](C)CO)C(=O)c2cc(NC(=O)Nc3ccc4c(c3)OCO4)ccc2O1 | inactive
Cc1ccc(S(=O)(=O)Nc2ccc3c(c2)CC(=O)N([C@@H](C)CO)C[C@H](C)[C@H](CN(C)Cc2ccc(-c4ccccc4)cc2)O3)cc1 | inactive
Cc1noc(C)c1NC(=O)Nc1ccc2c(c1)C(=O)N([C@H](C)CO)C[C@@H](C)[C@H](CN(C)Cc1ccncc1)OCCCC[C@H](C)O2 | inactive
CCCCCCCCCCCCCCCC(=O)OC[C@@H](NC(=O)C(Cl)Cl)[C@H](O)c1ccc([N+](=O)[O-])cc1 | inactive
C[C@@H]1CN([C@@H](C)CO)C(=O)c2cc(NS(=O)(=O)c3ccc(Cl)cc3)ccc2O[C@H]1CN(C)Cc1ccc(-c2ccccc2)cc1 | inactive
C[C@@H]1CCCCO[C@@H](CN(C)C(=O)Cc2ccccc2)[C@H](C)CN([C@@H](C)CO)C(=O)c2cc(NC(=O)Nc3ccccc3)ccc2O1 | inactive
COc1ccc(S(=O)(=O)N(C)C[C@H]2Oc3ccc(NC(=O)NC(C)C)cc3CC(=O)N([C@@H](C)CO)C[C@H]2C)cc1 | inactive
CCOC(=O)c1c(CN2CCN(Cc3ccccc3)CC2)n(-c2ccccc2)c2cc(Br)c(O)cc12 | inactive
C[C@H](CO)N1C[C@H](C)[C@H](CN(C)Cc2ccc(-c3ccccc3)cc2)Oc2ccc(NC(=O)NC3CCCCC3)cc2C1=O | inactive

SMILES | cytotoxicity call
Cc1ccc(S(=O)(=O)N(C)C[C@@H]2OCCCC[C@H](C)Oc3ccc(NC(=O)Nc4ccc(C(F)(F)F)cc4)cc3C(=O)N([C@@H](C)CO)C[C@@H]2C)cc1 | inactive
O=C(O)c1ccc(CNc2cn[nH]c(=O)n2)cc1 | inactive
CN(C)CCCNC(=O)C[C@@H]1CC[C@H]2[C@@H](COC[C@@H](O)CN2S(=O)(=O)c2ccc(F)cc2)O1 | inactive
C[C@@H]1CN([C@H](C)CO)C(=O)c2cccc(NS(=O)(=O)c3cccs3)c2O[C@@H]1CN(C)S(=O)(=O)c1ccc(F)cc1 | inactive
CN1C(=O)c2cc(NC(=O)C3CCOCC3)ccc2OC[C@H]2O[C@H](CC(=O)NCc3ccccc3F)CC[C@@H]21 | inactive
C[C@@H]1CN([C@@H](C)CO)C(=O)c2cc(NC(=O)Nc3ccc(C(F)(F)F)cc3)ccc2O[C@@H]1CN(C)C(=O)Nc1ccccc1 | inactive
CO[C@H]1O[C@H](COC(=O)NCCCCCC(=O)NO)[C@H](OC(=O)Nc2ccccc2)[C@H](OC(=O)Nc2ccccc2)[C@H]1OC(=O)Nc1ccccc1 | inactive
C[C@@H]1CN([C@@H](C)CO)S(=O)(=O)c2ccc(C#Cc3ccccc3)cc2O[C@@H]1CN(C)S(=O)(=O)c1ccccc1F | inactive
COc1ccc(S(=O)(=O)N(C)C[C@@H]2Oc3ccc(NC(=O)Cn4cnnn4)cc3C(=O)N([C@H](C)CO)C[C@@H]2C)cc1 | inactive
C[C@@H]1CCCCO[C@@H](CN(C)Cc2ccc(Cl)c(Cl)c2)[C@@H](C)CN([C@@H](C)CO)C(=O)c2cc(NC(=O)Nc3ccc4c(c3)OCO4)ccc2O1 | active
C[C@@H]1CCCCO[C@@H](CN(C)C(=O)Nc2ccc(F)cc2)[C@H](C)CN([C@@H](C)CO)C(=O)c2cc(NC(=O)Nc3ccccc3)ccc2O1 | inactive
C[C@@H]1CCCCO[C@H](CN(C)C(=O)Nc2ccc(F)cc2)[C@H](C)CN([C@H](C)CO)C(=O)c2cc(NS(=O)(=O)c3ccc(Cl)cc3)ccc2O1 | inactive
C[C@@H]1CCCCO[C@@H](CN(C)C(=O)Nc2ccc(F)cc2)[C@@H](C)CN([C@H](C)CO)C(=O)c2cc(NC(=O)NC3CCCCC3)ccc2O1 | inactive
C[C@H](CO)N1C[C@H](C)[C@@H](CN(C)CC2CC2)OCCCC[C@H](C)Oc2ccc(NC(=O)Nc3ccc4c(c3)OCO4)cc2C1=O | inactive
C[C@H](N)CCCP(=O)(O)O | inactive
CC(C)NC(=O)N(C)C[C@H]1OCc2cn(nn2)CCCC(=O)N([C@@H](C)CO)C[C@H]1C | inactive
COc1ccc(CN(C)C[C@@H]2Oc3ccc(NS(=O)(=O)c4cn(C)cn4)cc3C(=O)N([C@@H](C)CO)C[C@@H]2C)cc1 | inactive
C[C@H]1CCCCO[C@@H](CN(C)C(=O)NC2CCCCC2)[C@@H](C)CN([C@@H](C)CO)C(=O)c2cc(NC(=O)CCC(F)(F)F)ccc2O1 | inactive
C[C@H]1CN([C@@H](C)CO)C(=O)c2cc(NC(=O)Cc3ccccc3)ccc2O[C@H]1CN(C)Cc1ccc(-c2ccccc2)cc1 | inactive
C=CC[C@H](CC(=O)NCCO)C(=O)NC[C@@H](OC(=O)[C@@H](CC=C)CC(=O)OC(C)(C)C)c1ccccc1 | inactive
COc1ccc(NC(=O)N(C)C[C@@H]2Oc3ccc(NC(=O)Nc4ccc(C(F)(F)F)cc4)cc3CC(=O)N([C@H](C)CO)C[C@@H]2C)cc1 | inactive
C[C@@H]1CN([C@H](C)CO)C(=O)c2cc(NC(=O)NC3CCCCC3)ccc2O[C@@H](C)CCCCO[C@@H]1CN(C)C(=O)NC1CCCCC1 | inactive
C[C@H](CO)N1C[C@H](C)[C@@H](CN(C)S(C)(=O)=O)Oc2c(NC(=O)NC3CCCCC3)cccc2C1=O | inactive
